Compounds with a hit are over-represented: about 3.2% of the library has one in this group of screens.
TcdB inh = TcdB glycohydrolase inhibitors, primary screen, biochemical, single point, plate reader | TcdB glycohydrolase enzymatic assay | inhibition, % at 9.99 µM | 0.24% of 350,000 active | AID 652162, 2013; in the data active = inhibition above about 10%
Y pestis TopoI = Yersinia pestis topoisomerase I inhibitors, primary screen, biochemical, cleavage product accumulation, plate reader, single point; Y. pestis Topo-I cleavage product accumulation; activity, % at 10 µM; 0.064% of 360,000 active; in the data active = activity above about 50%, passing the limit was not always enough
Mtb FBA inh = Mtb FBA enzyme inhibitors, primary screen, biochemical, fluorescence, strain H37Rv; Fructose-bisphosphate aldolase (Mycobacterium tuberculosis (strain ATCC 25618 / H37Rv)), …; purified M. tuberculosis FBA, fluorescence read-out; inhibition, % at 1 µM; 2.3% of 360,000 active; in the data active = inhibition above about 27%
PrPC TRFRET = inhibitors of human cell surface prion protein PrPC, primary screen, cell-based, TR-FRET; Major prion protein (Homo sapiens), P04156; TR-FRET read-out; inhibition, % at 13.8 µM; 0.43% of 370,000 active; in the data active = inhibition above about 24%
GDH-TPI counter = GDH-TPI coupling enzyme inhibitors, primary screen, artefact control for M. tuberculosis FBA inhibitor project, biochemical, absorbance, full deck. inhibition, % at 4.8 µM. GDH-TPI coupled enzyme counterscreen, NADH absorbance. 1.2% of 360,000 active; in the data active = inhibition above about 30%
A number is an active result; - = inactive; . = no result given; + = active, no number.

SMILES	TcdB inh	Y pestis TopoI	Mtb FBA inh	PrPC TRFRET	GDH-TPI counter
CC1(C)CCc2cc(-c3ccnc(=S)[nH]3)ccc2O1	-	-	-	-	-
C[C@@H]1CCCCO[C@@H](CN(C)C(=O)Nc2ccc3c(c2)OCO3)[C@@H](C)CN([C@H](C)CO)C(=O)c2cc(NS(=O)(=O)c3ccccc3)ccc2O1	-	.	.	.	.
CCS(=O)(=O)Nc1cccc(C2=NN(S(=O)(=O)CC)C(c3cccs3)C2)c1 (stereo unspecified)	-	-	-	-	-
Cc1nc(NC(=O)c2ccc(Br)s2)sc1C(=O)N(C)C	.	-	-	-	35
Cn1c(=O)cc(OCCCC(=O)NCc2cccnc2)c2ccccc21	-	-	-	-	-
CN1C(=O)C(CC(=O)O)S/C1=N\N=C\c1ccc(O)cc1O (stereo unspecified)	-	-	-	-	52
Cc1ccc(CN2CCCN(Cc3ccc(C)cc3)S2(=O)=O)cc1	-	-	-	-	-
CSC[C@H](NC(=O)COc1cc2c(c3oc(=O)c(C)c(C)c13)CCC(C)(C)O2)C(=O)O	-	-	+	-	-
C[C@H]1CN([C@@H](C)CO)C(=O)c2cccc(N(C)C)c2O[C@@H]1CN(C)S(=O)(=O)c1ccc(F)cc1	-	.	.	.	.
CCCn1c(-c2ccccc2)nc2c(=O)n(C)c(=O)[nH]c21	.	-	+	-	-
CCOC(=O)C1CCN(C=Nc2cc(C)on2)CC1	.	-	+	-	-
CN(C)c1ccc2c(c1)[C@@H]1C[C@@H](CC(=O)NCc3ccc4c(c3)OCO4)O[C@@H](CO)[C@@H]1O2	-	.	.	.	.
Cc1c(C)c2c(OCC(=O)N[C@@H](Cc3ccccc3)C(=O)O)cc3c(c2oc1=O)CCC(C)(C)O3	-	-	+	-	38
CSc1ccc(/C=C/C(=O)N2CCN(c3ccccn3)CC2)cc1	-	-	-	-	32
CCCCCn1c(=NC(=O)c2ccco2)c(C(=O)OCC)cc2c(=O)n3ccccc3nc21	-	-	144	-	-
CCCCn1c(=N)c(S(=O)(=O)c2ccc(Br)cc2)cc2c(=O)n3cccc(C)c3nc21	-	-	-	-	-
COc1ccc(-c2cc(C(=O)N3CC(C)CC(C)C3)c3ccccc3n2)cc1 (stereo unspecified)	-	-	50	-	-
CCN1C(=O)/C(=C/c2ccc(N3CCCC3)cc2)NC1=S	.	-	-	-	-
CC1=NN(C(N)=S)C(=O)C1N=Nc1ccccc1O (stereo unspecified)	-	-	-	-	-
CCOc1cccc(-c2c(C(=O)N/N=C/c3sccc3C)nnn2-c2nonc2N)c1	-	-	-	-	32.2
CC(=O)c1cccc(NC(=O)/C(=C\c2cccnc2)NC(=O)c2ccccc2)c1	-	-	-	-	-
COC(=O)c1c(C#N)c(N)nc2c1CCC2	.	-	130	-	-
CC1(C)Cc2c(C#N)c(N3CCOCC3)nc(-c3ccccc3)c2CO1	.	-	-	-	-
C[C@H](CO)N1C[C@H](C)[C@H](CN(C)C(=O)c2ccccc2)Oc2ncc(-c3ccc(C#N)cc3)cc2C1=O	-	.	.	.	.
Cc1cccc(N/C=C/C(=O)c2ccc(Cl)cc2)c1	-	-	-	-	-
SMILES	TcdB inh	Y pestis TopoI	Mtb FBA inh	PrPC TRFRET	GDH-TPI counter
CN(C)/C=C/C(=O)c1ccccc1	-	-	-	-	49
Cc1ccc(C(=O)Nc2ccc(N3CCCCC3)cc2)cc1	11	-	-	-	-
O=C(O)CCc1ccc(-c2ccc(F)cc2)n1CC1CCCO1 (stereo unspecified)	.	-	-	-	-
Cn1c(N2CCOCC2)nc(-c2ccccc2)c1-c1ccccc1	.	-	103	-	-
C[C@@H]1CCCCO[C@@H](CN(C)S(=O)(=O)c2ccc(F)cc2)[C@H](C)CN([C@H](C)CO)C(=O)c2cc(NC(=O)Nc3cccc4ccccc34)ccc2O1	-	.	.	.	.
C[C@@H](NC(=O)[C@@H]1[C@@H](CO)[C@@H]2Cn3c(ccc(-c4ccccc4)c3=O)[C@H]1N2C)c1ccccc1	-	.	.	.	.
Cc1ccc(-c2nn(CCC#N)cc2C=C(C#N)C#N)cc1	-	-	-	-	33
CCNC(=O)OCCC12CC3CC(CC(C3)C1)C2	.	-	-	-	-
Nc1cc2sc(-c3ccc(C(=O)O)cc3)nc2cc1Cl	-	-	139	-	-
O=C(CSc1n[nH]c(=O)[nH]c1=O)N/N=C/C=C/c1ccccc1	-	-	-	-	43.0
CCCS(=O)(=O)NC(=O)C1(C)CCN(C(=O)c2cccc3ccccc23)C1 (stereo unspecified)	-	-	-	-	-
C[C@H]1CN([C@@H](C)CO)C(=O)Cc2cc(NS(=O)(=O)c3cccs3)ccc2O[C@H]1CN(C)Cc1ccc2c(c1)OCO2	-	.	.	.	.
COc1cc(NC(=O)CCl)ccc(=O)c1	-	-	-	-	42
CC(=O)Nc1ccc(-c2nc3ccc(NC(C)=O)cc3o2)cc1	-	-	+	-	-
CCOc1ccccc1OCC(=O)Nc1nc2ccccc2[nH]1	-	-	-	-	-
Cc1noc(C)c1S(=O)(=O)Nc1ccc2c(c1)C(=O)N([C@H](C)CO)C[C@H](C)[C@H](CN(C)S(=O)(=O)c1c(C)noc1C)OCCCC[C@H](C)O2	-	.	.	.	.
CN1C[C@@H]2[C@H](c3ccccc31)[C@H](CO)N2C(=O)C1CCOCC1	-	.	.	.	.
Oc1ccc(/C=N/Nc2cc(N3CCOCC3)nc(N3CCOCC3)n2)cc1	.	-	-	-	58
C=CCNc1nnc(-c2ccncc2)s1	.	-	181	-	-
Nc1ccc(-c2nc3c(Cl)cc(N)cc3[nH]2)cc1	.	-	197	-	45
COCc1cc(C)nc(OCC(=O)N/N=C/c2ccc(O)cc2O)c1C#N	-	-	-	-	35
Cc1ccc2[nH]c(-c3cccc(F)c3)cc(=O)c2c1	-	-	-	-	-
O=C(Cn1cc(COc2ccc(Cl)c(Cl)c2)nn1)NS(=O)(=O)c1ccccc1OC(F)(F)F	11	-	-	-	-
CNC[C@@H]1Oc2ccc(NS(=O)(=O)c3cn(C)cn3)cc2CC(=O)N([C@H](C)CO)C[C@@H]1C	-	.	.	.	.
Cc1ccc(-c2nc3ccccc3c(=O)n2Cc2ccccc2)cc1	.	-	-	-	-
COc1ccccc1C=C1SC(=S)NC1=O	11	-	-	-	-
COc1cccc(C(=O)Nc2ccc3c(c2)OC[C@H](C)N(C(C)=O)C[C@H](C)[C@H](OC)CN(C)C3=O)c1	-	.	.	.	.
COc1ccccc1/C=C(\NC(=O)c1ccc(OC)c(OC)c1)C(=O)Nc1cccc([N+](=O)[O-])c1	-	-	-	-	32
COc1ccc(/C=N/NC(=O)c2ccccc2O)cc1CN1CCOCC1	-	-	-	-	40.0

Screening results (PubChem BioAssay)
